Measurements taken from the supplement of paper PMC13380429.
Unmarked numbers belong to inactive results.

Test system: Vero E6 infected with SARS-CoV-2
Assay: inhibition of SARS-CoV-2 cytopathic effect; higher = more antiviral protection, active = above 15
Conditions: 48 h

Row | Structure (SMILES) | inhibition of SARS-CoV-2 cytopathic effect (1 nM) [%] | inhibition of SARS-CoV-2 cytopathic effect (8.33 nM) [%] | inhibition of SARS-CoV-2 cytopathic effect (100 nM) [%] | inhibition of SARS-CoV-2 cytopathic effect (833.33 nM) [%] | inhibition of SARS-CoV-2 cytopathic effect (10000 nM)
1 | CC1(C)Cc2c(-c3ccccc3)c(-c3ccc(Cl)cc3)c(CC(=O)O)n2C1 [licofelone] | -2.87 | 2.92 | 4.49 | 3.45 | 2.49%
2 | O=C(NCc1ccncc1)C12CC3CC(C1)CC(c1ccc(Cl)cc1)(C3)C2 | 2.05 | -4 | -2.61 | -2.22 | -5.2%
3 | COc1cc(OC)c(NC(=O)Nc2cc(C)on2)cc1Cl | 2.33 | 0.81 | 1.57 | 4.04 | 2.62%
4 | CCC(N)C(O)c1ccc(O)c(O)c1 (stereo not given) [ethylnorepinephrine] | -0.61 | 0.7 | 0.54 | -1.28 | -0.69%
5 | CCCCCn1cc(C(=O)NC23CC4CC(CC(C4)C2)C3)c(=O)c2cc(-c3ccccc3)ccc21 | -3.48 | -3 | -0.96 | -1.94 | -5.93%
6 | C[C@@]1(O)[C@H](O)[C@@H](CO)O[C@H]1n1cnc2c(NC3CCCC3)nc(Cl)nc21 | 1.63 | 2.06 | 1.32 | 0.53 | -0.13%
7 | Fc1ccc(CN2CCC(Nc3ccc(C(F)(F)F)nn3)CC2)cc1F | 0.35 | 2.13 | 2.17 | 1.38 | -6.9%
8 | CC[C@H](C)[C@H](N)C(=O)O [isoleucine] | -1.51 | -4.12 | -0.12 | 0.05 | 1.97%
9 | CC(=O)c1c(C)c2cnc(Nc3ccc(N4CCNCC4)cn3)nc2n(C2CCCC2)c1=O [palbociclib] | 2.16 | 0.47 | -4.3 | -0.35 | 5.01%
10 | COc1cc(OC2CCN(C)CC2)ccc1Nc1ncc2c(n1)n(C1CCCC1)c(=O)n2C | 1.63 | 2.01 | -2.6 | 0.1 | 11.1%
11 | O=C(N[C@H](CO)[C@H](O)c1ccc([N+](=O)[O-])cc1)C(Cl)Cl [chloramphenicol] | 0.28 | -0.6 | -1.23 | 0.21 | -3.04%
12 | CCCCCCCCCCCCCCCCNc1ccc(C(=O)O)cc1 [cetaben] | 2.02 | 3.28 | 1.52 | 1.67 | -2.46%
13 | C[C@@H]([C@@H](O)c1ccc(O)cc1)N1CCC(O)(c2ccccc2)CC1 [traxoprodil] | 4.34 | -0.79 | -2.83 | 1.39 | -1.06%
14 | O=C(O)CCc1ccc(NCc2cccc(Oc3ccccc3)c2)cc1 | 1.33 | -1.1 | -1.51 | -0.16 | -0.27%
15 | Nc1nc(F)nc2c1ncn2[C@@H]1O[C@H](COP(=O)(O)O)[C@@H](O)[C@@H]1O [fludarabine-phosphate] | 1.37 | 1.76 | -0.32 | 1.79 | -4.26%
16 | CCCCCCc1ccc(O)cc1O [hexylresorcinol] | 1.73 | 1.1 | 2.21 | 4.02 | 3.14%
17 | Nc1ccn([C@@H]2CS[C@H](CO)O2)c(=O)n1 [lamivudine] | -0.38 | 0.6 | -0.56 | -0.22 | 4.96%
18 | c1ccc2nc(N3CCNCC3)ccc2c1 [quipazine] | 2.16 | -1.97 | -0.43 | 1.22 | -2.16%
19 | CC1CC(OC(=O)C(O)c2ccccc2)CC(C)(C)N1C (stereo not given) [eucatropine] | 0.81 | 3.45 | 1.74 | 0.69 | 0%
20 | CC(C)Oc1ccc(-c2nc(-c3cccc4c3CC[C@H]4NCCC(=O)O)no2)cc1C#N | -2.71 | -1.13 | 0.51 | 2.4 | -0.03%
21 | O=C(O)C1=CO[C@@H](O[C@@H]2O[C@H](CO)[C@@H](O)[C@H](O)[C@H]2O)[C@@H]2C(CO)=CC[C@H]12 [Geniposidic acid] | -0.41 | 3.01 | 0.36 | -1.23 | 1.07%

Row | Structure (SMILES) | inhibition of SARS-CoV-2 cytopathic effect (1 nM) [%] | inhibition of SARS-CoV-2 cytopathic effect (8.33 nM) [%] | inhibition of SARS-CoV-2 cytopathic effect (100 nM) [%] | inhibition of SARS-CoV-2 cytopathic effect (833.33 nM) [%] | inhibition of SARS-CoV-2 cytopathic effect (10000 nM)
22 | COc1ccc(-c2cc(=O)c3c(O)cc(O[C@@H]4O[C@H](CO[C@@H]5O[C@@H](C)[C@H](O)[C@@H](O)[C@H]5O)[C@@H](O)[C@H](O)[C@H]4O)cc3o2)cc1O [diosmin] | 3.94 | -0.11 | -2.26 | 4.64 | -2.85%
23 | C=CC(N)CCC(=O)O (stereo not given) [vigabatrin] | -9.39 | -9.03 | -9.5 | -11 | -9.82%
24 | C[C@H]1NCc2cc(-c3ccc4c(=O)c(C(=O)O)cn(C5CC5)c4c3OC(F)F)ccc21 [garenoxacin] | -4.16 | -1.9 | 1.67 | 3.28 | 1.04%
25 | Cn1c(C#N)ccc1-c1ccc2c(c1)C(C)(C)OC(=S)N2 [tanaproget] | 3.59 | 4.95 | 0.34 | 3.55 | 1.06%
26 | OCc1ccccc1O [salicyl-alcohol] | -0.86 | -1.41 | 0.06 | 4.76 | 0.29%
27 | CC(C)(C)OC(=O)c1ncn2c1[C@@H]1CCCN1C(=O)c1c(Br)cccc1-2 [bretazenil] | -1.38 | -4.36 | -1.99 | -3.96 | -1.07%
28 | c1ccc(CC2=NCCN2)cc1 [tolazoline] | -0.5 | 0.92 | 1.33 | 2.41 | -0.69%
29 | COc1ccc(S(=O)(=O)Nc2cc(Cl)cc(Cl)c2OC)cc1N1CCNCC1 | -1.83 | 1.03 | 1.96 | 5.17 | -2.32%
30 | CC(C)C(=O)Nc1ncc(-c2cc(C(F)F)nn2-c2c(Cl)cccc2Cl)s1 | 0.32 | 2.58 | -0.32 | -2.46 | -5.83%
31 | COC(=O)[C@H](NC(=O)c1cc(-c2ccccc2)nc2ccccc12)c1ccccc1 | 2.67 | 2.5 | 0.38 | 0.39 | 1.12%
32 | NC(N)=Nc1nc(CSCC/C(N)=N/S(N)(=O)=O)cs1 [famotidine] | -4.18 | -3.04 | 2.88 | 4.59 | -0.5%
33 | Cc1nc2ccccc2c(-c2ccc3c4c(ccnc24)CCO3)c1[C@H](OC(C)(C)C)C(=O)O | -1.93 | -2.73 | -4.38 | -4.78 | -3.59%
34 | CN[C@@H](C)C(=O)N[C@H](C(=O)N1CCC[C@H]1C(=O)Nc1snnc1-c1ccccc1)C1CCCCC1 | 0.62 | -0.64 | -0.23 | -0.79 | -5.99%
35 | Cc1c(-c2cnccn2)ssc1=S [oltipraz] | 1.51 | 4.72 | 3.49 | 5.97 | 0.75%
36 | COc1cccc(C(=O)CCN[C@@H](C)[C@H](O)c2ccccc2)c1 [oxyfedrine] | 0.05 | 1.34 | -0.45 | 0.14 | 1.77%
37 | CCN(c1cc(-c2ccc(CN3CCOCC3)cc2)cc(C(=O)NCc2c(C)cc(C)[nH]c2=O)c1C)C1CCOCC1 [tazemetostat] | 2.86 | 0.49 | 3.47 | 0.53 | -0.93%
38 | Nc1ncnc2c1c(-c1cccc(OCc3ccccc3)c1)cn2C1CC(CN2CCCC2)C1 (stereo in doubt) | -0.48 | 0.04 | 1.98 | 0.14 | 27.9% (active)
39 | O=[N+]([O-])c1cc(Cl)ccc1S(=O)(=O)N1CCN(Cc2ccccc2)CC1 | 2.15 | 2.13 | -0.96 | 3.68 | -1.65%
40 | O=C(N[C@H]1CN2CCC1CC2)c1ccc(Cl)cc1 | 1.35 | 0.97 | 1.21 | 0.86 | 1.51%
41 | CC(C(=O)O)c1ccc2c(c1)Cc1ccccc1-2 (stereo not given) [cicloprofen] | 1 | 0.42 | 2.68 | 1.95 | 4.16%
